BoNT F protease: BoNT F light chain protease inhibition. Multiplex microsphere protease cleavage assay, flow cytometry. AID 588497. 0.22% of 360,000 active. inhibition, % at 10 µM; in the data active = inhibition above about 35%, passing the limit was not always enough; inconclusive = no clear call, values can overlap the other calls; also: plate controls were buffer without enzyme for full effect and enzyme alone for no effect
Mtb FBA inh: Mtb fructose-bisphosphate aldolase inhibition; purified M. tuberculosis FBA, fluorescence read-out; inhibition, % at 1 µM; 2.3% of 360,000 active; in the data active = inhibition above about 27%;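 also: 0% = vehicle and 100% = reference inhibitor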
Target sequence (P9WQA3 whole entry, looked up): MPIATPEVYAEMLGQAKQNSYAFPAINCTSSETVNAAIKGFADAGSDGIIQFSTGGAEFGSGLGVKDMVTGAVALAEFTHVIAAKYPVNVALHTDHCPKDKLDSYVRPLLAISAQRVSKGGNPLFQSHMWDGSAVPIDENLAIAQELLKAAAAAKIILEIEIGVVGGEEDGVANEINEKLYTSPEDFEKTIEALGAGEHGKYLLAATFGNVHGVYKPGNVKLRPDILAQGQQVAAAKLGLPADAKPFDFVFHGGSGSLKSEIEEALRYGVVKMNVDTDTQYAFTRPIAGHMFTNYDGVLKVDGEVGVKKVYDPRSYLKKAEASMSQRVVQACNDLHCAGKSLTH
GDH-TPI counter-1: GDH-TPI coupled enzyme inhibition counter-screen. GDH-TPI coupled enzyme counterscreen, NADH absorbance. inhibition, % at 4.8 µM. 1.2% of 360,000 active; in the data active = inhibition above about 30%;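 also: 0% = DMSO wells and 100% = wells lacking the enzyme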
Bead autofluor: flagged as autofluorescent in microsphere protease counterscreen; compound autofluorescence counterscreen, microsphere flow cytometry; active compounds read high; fluorescence intensity (no concentration beside the values); 3.1% of 360,000 active; in the data active = fluorescence intensity above about 16000; inconclusive = no clear call, values can overlap the other calls
BoNT A protease: inhibitors of Botulinum neurotoxin A light chain protease; multiplex microsphere protease substrate cleavage, flow cytometry; inhibition, % at 10 µM; 0.17% of 360,000 active; AID 588499; also: plate controls were buffer without enzyme for full effect and enzyme alone for no effect
Anthrax LF prot: inhibitors of Bacillus anthracis lethal factor protease. multiplex microsphere protease cleavage assay, LF. 0.12% of 360,000 active. inhibition, % at 10 µM. P15917; also: plate controls were buffer without enzyme for full effect and enzyme alone for no effect
Mtb FBA inh conf: Mtb FBA inhibition, confirmed; shares compounds with Mtb FBA inh; purified M. tuberculosis FBA, fluorescence read-out; inhibition, % at 1 µM; 78% of 5,600 active; in the data active = inhibition above about 27%;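 also: 0% = vehicle wells and 100% = reference inhibitor wells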
GDH-TPI counter-2: counter-screen for M. tuberculosis FBA inhibitors: GDH-TPI coupled enzyme inhibition. inhibition, % at 1 µM. 81% of 5,600 active. GDH-TPI coupled enzyme counterscreen, fluorescence. shares compounds with Mtb FBA inh; in the data active = inhibition above about 10%
* marks the source's active call; other numbers are inactive results; u = inconclusive; x = not tested or not shown; + = active, no number. Sampled rows, rich in hits. Any-hit rate of the full collection: about 6.6%. Rule as the data show it, unless noted: active = inhibition above about 30%; inconclusive = no clear call, values can overlap the other calls; inactive = below that.

SMILES	BoNT F protease	Mtb FBA inh	GDH-TPI counter-1	Bead autofluor	BoNT A protease	Anthrax LF prot	Mtb FBA inh conf	GDH-TPI counter-2
OCC[C@@H]1C[C@H](O)[C@@H](O)[C@]2(OCCc3cc(C(F)(F)F)ccc32)O1	-7	2	6	3540	0	-3	x	x
CN(C)C(=O)c1cccc(-c2cccc3nccn23)c1	4	41*	7	3934	0	-8	88*	58*
COc1cccc(/C=N/NC(=O)Cn2cnc3c2c(=O)n(C)c(=O)n3C)c1OC	-9	30*	-3	6446	-1	-7	2	-2
Cc1ccc2c(c1)c1ncnc(N3CCN(c4ccccc4)CC3)c1n2C	-6	11	3	2977	1	0	x	x
CCOC(=O)c1cc(C#N)c(SCC(=O)O)[nH]c1=O	-3	43*	17	3252	0	1	32*	22*
Cc1cc(=O)oc2c(C)c(OC(=O)c3ccco3)ccc12	3	6	-5	5745	1	-2	x	x
CC(=O)OCCn1c(C)[n+](CCOC(C)=O)c2cc(Cl)c(Cl)cc21	9	-1	12	4689	-1	-5	x	x
COc1ccc(C2NC(=O)c3ccccc3N2)c(OC)c1OC (centres undefined)	2	77*	0	3902	0	-2	75*	65*
CCOC(=O)N1CCN(C(=O)c2cn(CCOC)c(=O)c3c2c2ccccc2n3C)CC1	11	43*	18	9638	1	0	+	+
N#Cc1ccccc1COC(=O)c1cccnc1N	-3	46*	7	3673	0	-2	153*	96*
C/C(=N/NC(=O)CCC(=O)Nc1ccc(Br)cc1)c1ccc(Br)cc1	-13	2	11	3568	0	2	x	x
Nc1ncc2c(n1)-c1ccccc1CC2	-5	64*	19	4572	1	-3	17	9
COc1ccc(-c2cc(-c3ccco3)[nH]c(=O)c2C#N)cc1OC	-12	49*	28	u	0	-8	44*	36*
O=C(NCc1cc2ccccc2[nH]1)C1CCC(=O)N(CCCN2CCCC2=O)C1 (centres undefined)	-3	30*	5	5831	2	-3	62*	32*
N#CC1(Nc2ccc(C(=O)O)cc2)CCCC1	3	3	7	3675	0	12	x	x
O=C(Cc1ncc(C(F)(F)F)cc1Cl)N1CCN(c2ccc(F)cc2)CC1	-4	0	7	4285	-1	-3	x	x
CSc1nc2c(c(=O)[nH]1)C(c1ccccc1)C1=C(CC(C)(C)CC1=O)N2 (centres undefined)	-10	29*	6	3984	1	-2	68*	45*
O=S(=O)(c1cccs1)N1CN(CC2CCCO2)c2nc3ccccc3nc21 (centres undefined)	0	51*	21	10595	1	1	70*	58*
COc1ccc(OC)c(C2=Nn3c(nnc3-c3ccco3)SC2)c1	2	0	15	15918	2	1	x	x
COc1ccc(OC)c(/C=N/NC(=O)c2c(C)nc3ccc(C)cn23)c1	-13	78*	30	3888	1	10	105*	88*
CN(C)c1ccc(-c2ccnc3c2CC(C)(C(=O)NCc2ccc(F)c(F)c2)O3)cc1 (centres undefined)	4	44*	25	3545	0	-2	103*	78*
CCN(C(=O)c1cc2c(=O)n3cccc(C)c3nc2n1CCCOC)C1CCCCC1	0	38*	13	4365	1	-4	103*	85*
Cc1cc(N2CC(C)OC(C)C2)n2cc(-c3ccccc3)nc2n1 (centres undefined)	3	63*	6	3416	0	-6	+	+
Brc1cccc(-c2nc3cccnc3nc2-c2cccc(Br)c2)c1	7	4	-13	4003	-2	-13	x	x
CCN1CCN(S(=O)(=O)c2ccc(OC)c3ccccc23)CC1	u	1	9	4013	-2	5	x	x
SMILES	BoNT F protease	Mtb FBA inh	GDH-TPI counter-1	Bead autofluor	BoNT A protease	Anthrax LF prot	Mtb FBA inh conf	GDH-TPI counter-2
COC(=O)c1ccc(CNC(=O)c2ccc(S(=O)(=O)N3CCCC(C)C3)cc2)cc1 (centres undefined)	4	1	4	3957	0	2	x	x
COc1ccc(-c2cc3c(=O)n(CC(=O)NCCN4CCCC4)nc(C)n3n2)cc1	-5	32*	-8	5760	0	0	63*	54*
COc1ccc(OC)c(NC(=O)CCC(=O)Nc2nnc(C(C)C)s2)c1	-9	1	0	5585	1	-1	x	x
O=S1(=O)CC(NCc2ccccc2)C(Nc2ccccc2)C1 (centres undefined)	-19	-1	11	9396	u	-7	x	x
Cc1ccccc1C(C(=O)NC1CCCC1)N(C(=O)Cc1cccs1)c1ccc2c(c1)OCCO2 (centres undefined)	-2	-1	13	4286	0	-7	x	x
Cc1[nH]nc(-c2ccc(O)cc2O)c1Oc1ccccc1	-6	-1	14	5481	0	0	x	x
COc1ccc(-c2cn3cccc(C)c3n2)cc1F	-5	31*	-2	2211	-1	0	-4	-7
CCOCCc1nnc(NC(=O)C2CC(=O)N(CCc3ccc(F)cc3)C2)s1 (centres undefined)	1	-5	0	3965	2	-2	x	x
CCOc1ccccc1Oc1coc2cc(OC(=O)c3ccco3)ccc2c1=O	4	32*	19	14918	3	-7	29*	21*
CC1(C(=O)NCc2cccc(Cl)c2)Cc2c(-c3ccc4c(c3)OCO4)ccnc2O1 (centres undefined)	-3	30*	10	3884	0	-11	19	21*
COc1ccc(/C=N/NC(=O)c2ccc3nc[nH]c3c2)cc1OC	u	1	27	4034	0	-5	x	x
CN(C)c1ccc(C(=O)c2ccc(O)cc2O)cc1	-11	-2	19	4427	0	-3	x	x
O=C1CCN(Cc2ccccc2)C=C1c1ccc(Br)cc1	2	3	21	3912	1	-1	x	x
Cc1ccc(C(=O)N2CCN(c3ccc(N4CCOCC4)nn3)CC2)cc1	8	37*	-6	4117	4	-3	+	+
O=C(NCc1ccccn1)c1cc(-c2ccc(-c3ccccc3)cc2)nc2ccccc12	-7	37*	16	2735	1	0	20	15*
